A selection: hits, their analogues and other compounds. The true share with any hit is near 7.2%.
HCV inhibitor: inhibitors of hepatitis C virus infection. Huh7.5.1 HCVcc-Cre infection, luciferase reporter, 44 h. Potency, µM (doses to about 41.8 µM), for the others: at the highest dose activity change, negative = inhibition, hits mostly inhibitors. 340,000 tested, 3.4% active. AID 651820
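Seed cells (1,000/well) for 4 h; treat with compound and infect with HCVcc-Cre, moi about 0.5. Incubate 44 h, then detect luciferase activity.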
Sm TGR block: inhibitors of Schistosoma mansoni thioredoxin glutathione reductase; Q962Y6; purified TGR, DTNB reduction, TNB absorbance 405 nm; 360,000 tested, 3% active; AID 485364; Potency, µM (series often up to 114 µM), without a hit: at the top dose activity change, negative = inhibition, most hits filed as inhibitors; further: nearly all actives have a fitted effect of over 60% in size
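Kinetic colorimetric format: TGR-catalysed, NADPH-driven DTNB reduction monitored via TNB absorbance. Enzyme dispensed at 20 nM; compound exposure 15 min at room temperature before reaction start.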
FMDV antiviral: blocks foot and mouth disease virus; Potency, µM (highest dose often 57.9 µM), for the others: at the highest dose activity change, negative = inhibition, usual class: inhibitors; 410,000 tested, 1.2% active; FMDV antiviral cell-based qHTS; calls by dose curve; tested in HEK293T cells; further: read-out not given here; nearly all actives have a fitted effect of over 45% in size
MARV entry inh: Marburg virus entry inhibition; 300,000 tested, 1.8% active; Potency, µM (doses to about 37.8 µM), inactives show at the top dose activity change, negative = inhibition, most hits filed as inhibitors; AID 540276; Marburg virus pseudotyped entry inhibition, cell reporter; calls by dose curve; tested in HEK293 cells
LASV entry inh: Lassa virus entry inhibition; Lassa virus pseudotype entry inhibition, cell reporter; Potency, µM (doses to about 37.9 µM), for inactives: at the top dose activity change, negative = inhibition, actives largely listed as inhibitors; 300,000 tested, 1.2% active; AID 540256; calls by dose curve; tested in HEK293 cells; further: nearly all actives have a fitted effect of over 50% in size
RE007 growth inh: less growth of the S. pombe RE007 Vpr strain; AID 651644; Potency, µM (highest dose often 92.2 µM), without a hit: at the highest dose activity change, negative = less growth, most hits filed as inhibitors; 360,000 tested, 0.21% active; S. pombe RE007 Vpr strain, BacTiter-Glo ATP luminescence, 24 h; active means well fitted falling curve with a large enough effect; inconclusive means small, poorly fitted or top-dose-only effect; inactive means no such curve, though single readings can be large or run the other way; further: nearly all actives have a fitted effect of over 50% in size
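Fission yeast RE007 carrying one integrated HIV-1 vpr copy, seeded at OD 0.01 in PMG+AL medium with 23 nL pinned compound. Grown 24 h at 30 degrees; viability read by BacTiter-Glo luminescence after 5 min.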
Starred values were filed as active, the others as inactive; ? = inconclusive; . = no result shown; [ ] = another dose, or the depositor's remark. Unless noted, the call rests on the fitted dose curve; in most records, active means well fitted curve in the direction sought with a large enough effect; inconclusive means small, poorly fitted or top-dose-only effect, or another doubt; inactive means no such curve, though single readings can be large; an effect the other way counts as inactive or inconclusive. On the % scale 0 is the no-effect control and ±100 the full control effect; potency means the concentration at half of the fitted maximal effect.

SMILES | HCV inhibitor | Sm TGR block | FMDV antiviral | MARV entry inh | LASV entry inh | RE007 growth inh
COc1cccc(CC(=O)Nc2nc(-c3cc(OC)ccc3OC)cs2)c1 | ? | 2% | 34% | -7%[46.1 µM] | . | -18%
CCCCn1nnnc1C(c1cc2ccccc2o1)N(CCC#N)Cc1ccccc1 (centres undefined) | . | . | 2% | . | . | 18%
COc1ccc(CN2CCCC(n3cc(C(=O)N4CCCCC4)nn3)C2)c(OC)c1 (centres undefined) | . | . | -9% | . | . | .
COc1ccccc1CN(C)C(=O)c1cc(C)nc2ccccc12 | 1% | -2% | -1% | 11µM* | -1%[46.1 µM] | 6%
CC(C)OC(=O)c1ccc(N2CCN(c3ccccc3F)CC2)nc1 | 11µM* | 0% | -19% | . | . | -22%
Cn1c(SCC(=O)N/N=C/C=C/c2ccco2)nc2ccccc21 | -17% | 22µM* | -21% | -2% | 4% | -24%
COc1cc(C(=O)Nc2ccc(S(=O)(=O)NC(C)C)cc2)cc(OC)c1OC | ? | -9% | 23% | 24% | 3% | 0%
c1ccc(-c2nc3c4ccccc4ccn3c2Cc2ccsc2)cc1 | . | . | -2% | . | . | ?
O=C(NCc1ccc(F)cc1)C(=O)NCC(c1ccc2c(c1)OCO2)N1CCOCC1 (centres undefined) | . | 6% | 0% | . | 5%[46.1 µM] | .
COC(=O)C1=C(c2ccc(OC(F)(F)F)cc2)C[C@@H]2CC[C@H]1N2C(=O)N1CCC(C)CC1 | ? | -21% | ? | . | . | 15%
CC(C)N(C(=O)[C@H]1C[C@H](CC(=O)NC(C)(C)C)C(=O)N2CCc3c([nH]c4cc(CCC(=O)N(C)C)ccc34)[C@]12C)C(C)C | 0.5µM* | . | -8% | 2% | . | 10%
COc1ccc(OCC(=O)Nc2ccc(S(=O)(=O)N3CCCCCC3)cc2)cc1 | -2% | 1% | 0% | 7% | 9% | 14%
O=C(Nc1cccs1)N1CCN(c2ncccn2)CC1 | 2% | 18µM* | 5% | . | . | 1%
Cc1ccc(NC(=O)CN2CCCN(Cc3ccccc3Cl)S2(=O)=O)c(C)c1 | . | 0% | 2% | . | 5%[46.1 µM] | .
CC(C)COc1ccc(N)cc1OCC(C)C | 2.8µM* | -31% | -6% | 17%[46.1 µM] | 0% | -14%
O=C1NC(=S)N/C1=C\c1cccc([N+](=O)[O-])c1 | -1% | 9% | . | -3% | -19% | 4%
Nc1nc2cc(Cl)c(Br)cc2o1 | 10% | . | 8% | -6% | 0%[46.1 µM] | 1%
CCCNC(=O)COC(=O)c1ccc(OCC(=O)Nc2ccccc2OC)c(OC)c1 | 0% | -8% | -5% | -20% | 5% | 4%
Cc1c(N=Nc2ccc(O)cc2)c(=O)n(-c2ccccc2)n1C | 18% | -1% | 1% | 18%[46.1 µM] | -8% | 10%
COc1ccc(-n2c(C)cc(C(=O)COC(=O)Cc3n[nH]c(=O)c4ccccc34)c2C)cc1 | ? | -8% | 28µM* | ? | ? | 6%
COc1ccc(Br)cc1CNC(=O)Cn1c(=O)c2cccn2c2ccc(F)cc21 | . | -5% | -22% | . | 0%[46.1 µM] | .
CCOc1ccc(-c2nnc(SCC(=O)c3ccccc3)n2-c2ccccc2)cc1 | . | 6% | -18% | -1%[46.1 µM] | -3%[46.1 µM] | .
Cc1cc(SCC(=O)NCc2ccccc2)nc(=O)[nH]1 | . | 8% | -5% | . | -11%[46.1 µM] | .
COCC(=O)Nc1cc(C(=O)N2CCN(C3CCCC3)C(=O)C2)c2c(c1)nc(-c1ccncc1)n2C | . | . | -7% | . | . | .
O=C(Nc1ccc(Cl)c(S(=O)(=O)N2CCOCC2)c1)c1cn2ccccc2n1 | -29% | -4% | 20µM* | 31%[46.1 µM] | ? | -6%
SMILES | HCV inhibitor | Sm TGR block | FMDV antiviral | MARV entry inh | LASV entry inh | RE007 growth inh
COc1ccc(NC(=O)CN2C(=O)C(=O)c3ccccc32)c(OC)c1 | . | 5% | -11% | 8%[46.1 µM] | -12%[46.1 µM] | .
COC(=O)c1ccc2c(c1)C(=O)/C(=C/c1ccc(O)cc1)O2 | ? | -1% | 3% | 13% | ? | 7%
O=C(/C=C\Nc1ccccn1)c1ccccc1 | 8% | -3% | -81% | ? | 2.5µM* | 0%
Cc1ccccc1NC(=O)c1cc(C(=O)c2cc(Cl)ccc2O)cn(-c2ccccc2C)c1=O | 13µM* | -6% | ? | ? | ? | -2%
NCc1ccccc1 | 3% | 0% | -18% | . | . | 8%
CCOc1cccc2cc(C(=O)Oc3ccc(OC)cc3)c(=O)oc12 | 19% | 40µM* | -10% | -21% | 1% | 3%
Cc1cccc(Nc2nc(N)nc(CCl)n2)c1 | 3.2µM* | 14µM* | 15% | ? | ? | 0%
Cc1ccc(/C=C/C(=O)Nc2nn[nH]n2)o1 | 4% | 20µM* | -9% | 6% | 7% | 3%
Cc1ccc(OCC(O)C(C)NC(C)C)c2c1CCC2 (centres undefined) | . | . | -15% | 16µM* | . | .
Cc1cccc(N2CCC(N3CCN(C4CCCCC4)C(CCO)C3)CC2)c1C (centres undefined) | ? | 5µM* | ? | ? | 6%[46.1 µM] | -15%
COc1cc(C2c3cc4c(cc3OC(N3CCCCC3)C2C)OCO4)cc(OC)c1O (centres undefined) | -16% | . | -19% | -25% | ? | 2%
COc1cc(CN2CCc3nc(N4CCN(c5ncccn5)CC4)ncc3C2)cc(OC)c1OC | . | ? | 28µM* | . | ? | .
COCCC(=O)Nc1ccc2c(c1)CN(C(=O)CCSC)CC2 | 6% | 10% | -9% | -5%[46.1 µM] | 2% | -7%
Cc1ccc(/C=c2\sc3nc(-c4ccccc4Br)nn3c2=O)o1 | 2% | 45µM* | -19% | 3% | 4% | 7%
Cc1ccc(CNC(=O)c2cc3c(C)nc4ccccc4c3o2)cc1 | ? | -5% | 13µM* | . | . | 11%
CC[C@]12c3[nH]c4ccccc4c3CCN1C(=O)C(CC(=O)NCCc1ccccn1)C[C@@H]2C(=O)N1CCN(C(=O)c2ccco2)CC1 (some centres undefined) | 0.56µM* | . | -1% | . | . | 5%
Cc1cc(C(=O)CSc2n[nH]c(N)n2)c(C)n1-c1ccccc1 | 11µM* | -20% | 25% | -5% | -34% | -5%
CC(=O)c1ccc(S(=O)(=O)N2CCN(C(C)=O)CC2)cc1 | 2% | -1% | -1% | 18% | 12% | -11%
O=C1C(=O)c2ccccc2C(O)=C1CCCCl | ? | ? | 28µM* | . | . | ?
COc1ccc(C(C)=O)cc1COC(=O)c1cccnc1SC | ? | 3.2µM* | 3% | -10%[46.1 µM] | 13% | 3%
CCOC(=O)c1noc2ncnc(N3CCN(c4cccc(C(F)(F)F)c4)CC3)c12 | . | 1% | ? | . | -11%[46.1 µM] | .
Cc1ccc(C(=O)Nc2ccccc2-c2ccccc2)cc1S(=O)(=O)Nc1cccc(C)c1C | 10µM* | 18% | -7% | ? | -42% | -15%

Screens from PubChem BioAssay.
